Source: PubChem BioAssay AID624063 (Southern Research Specialized Biocontainment Screening …, 2012)
Potency and affinity values are given separately. A number with no mark means an inactive call. The rule behind the calls is not given here.

assay: VEEV TC-83 cytopathic effect inhibitors, confirmation, cell-based, set 4 (AID 624063); conditions: VEEV TC-83 infected cells; series mostly up to 25 µM; inhibition: at the top concentration

Row | Structure (SMILES) | inhibition [%]
1 | CCN1CCN(Cc2nc3ccc(C(F)(F)F)cc3c(=O)n2-c2ccccc2F)CC1 | 20.2
2 | CCN1CCN(Cc2nc3ccccc3c(=O)n2-c2ccccc2F)CC1 | -5
3 | O=C(NCc1ccco1)C1CCN(C(=O)c2cc3sccc3n2Cc2ccc(F)cc2)CC1 | 13.5
4 | CC(C)(C)OC(=O)N1CCN(Cc2nc3ccc([N+](=O)[O-])cc3c(=O)n2-c2ccccc2F)CC1 | 1.6
